Compounds with a hit are over-represented: about 14% of the library has one in this group of screens.
Pf growth 48h – Primary qHTS for delayed death inhibitors of the malarial parasite plastid, 48 hour incubation; P. falciparum luciferase growth in erythrocytes, 48 h; Potency, µM (top dose mostly 28.7 µM), without a hit: at the top dose activity change, negative = inhibition, hits mostly inhibitors; actives 5.9% (n = 310,000); AID 504832, 2011; also: potency is read from the fitted curve at half-maximal effect
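Read-out is firefly luciferase luminescence from an integrated reporter in P. falciparum, so falling signal marks reduced parasite growth. Infected erythrocytes were at 2% hematocrit and 0.1% parasitemia (final) in Albumax-supplemented RPMI 1640.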
Giardia FBPA inh – qHTS Assay for Inhibitors of Fructose-1,6-bisphosphate Aldolase from Giardia Lamblia. A8B2U2. purified Giardia FBPA. Potency, µM (series often up to 59.6 µM), for the others: at the top dose activity, negative = inhibition, hits mostly inhibitors. actives 0.71% (n = 290,000); also: potency is read from the fitted curve at half-maximal effect; nearly all actives have a fitted effect of over 55% in size
Target sequence (A8B2U2 whole entry, looked up): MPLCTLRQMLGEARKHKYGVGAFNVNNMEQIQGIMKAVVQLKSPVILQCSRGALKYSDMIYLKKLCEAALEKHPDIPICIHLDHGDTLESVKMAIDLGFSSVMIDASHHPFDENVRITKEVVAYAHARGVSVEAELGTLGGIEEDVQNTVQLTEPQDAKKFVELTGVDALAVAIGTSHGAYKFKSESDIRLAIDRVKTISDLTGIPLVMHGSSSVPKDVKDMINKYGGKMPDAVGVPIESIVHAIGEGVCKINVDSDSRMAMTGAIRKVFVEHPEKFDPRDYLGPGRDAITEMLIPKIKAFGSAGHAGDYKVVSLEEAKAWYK
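40 nM FBPA preincubated 10 min at RT with compound (up to 57.5 uM final), then substrate plus GAPDH/TPI/NAD/arsenate coupling and diaphorase/resazurin added. Fluorescence read after 20 min at RT, 525/598 nm.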
Sm TGR inh – qHTS Assay for the Inhibitors of Schistosoma Mansoni Peroxiredoxins; purified TGR, DTNB reduction, TNB absorbance 405 nm; Potency, µM (series often up to 114 µM), for the others: at the top dose activity change, negative = inhibition, usual class: inhibitors; actives 3% (n = 360,000); AID 485364, 2010; also: potency is read from the fitted curve at half-maximal effect; nearly all actives have a fitted effect of over 60% in size
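TGR 20 nM + NADPH 100 uM (dispensed conc.), cpd preinc 15 min RT; start with NADPH (500 uM addition) then DTNB (15 mM addition). Kinetic TNB absorbance, 405 nm filter. Four-parameter Hill fit across titration.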
Pf growth 96h – Primary qHTS for delayed death inhibitors of the malarial parasite plastid, 96 hour incubation; P. falciparum luciferase reporter growth, 96 h; Potency, µM (doses to about 28.7 µM), for the others: top-dose activity change, negative = inhibition, hits mostly inhibitors; actives 6.9% (n = 320,000); AID 504834, 2011; also: potency is read from the fitted curve at half-maximal effect
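P. falciparum expressing integrated firefly luciferase grown in erythrocytes (2% hematocrit, 0.05% parasitemia final) with compounds for 96 hours at 37 C, 5% CO2. Growth inhibition read as loss of luminescence after adding luciferase detection reagent.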
HCMV inh – qHTS Assay for inhibitors of the human cytomegalovirus (HCMV). HFF cells, HCMV-luciferase reporter, 72 h; active compounds read low. activity change, negative = inhibition, % at 57.5 µM. AID 1259415, 2018. actives 4.5% (n = 410,000); in the data active = activity change below about -60%; inconclusive = no clear call, values can overlap the other calls; inactive = above about -39%
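Luciferase read-out from HCMV-luciferase-infected HFFs (MOI 1 PFU/cell) 72 h post infection at 37C; compounds added after 16 h cell attachment; activity normalized between buffer-only basal and Salinomycin (10uM) inhibitor controls.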
Numbers without * were called inactive; ? = inconclusive; / = not tested or not shown; [ ] = dose if it differs, or a comment. Unless noted, calls follow the shape of the dose curve; as a rule, active = well fitted curve in the direction sought with a large enough effect; inconclusive = small, poorly fitted or top-dose-only effect, or another doubt; inactive = no such curve, though single readings can be large; an effect the other way counts as inactive or inconclusive. % is scaled to controls: 0 for no effect and ±100 for the full control effect.

SMILES	Pf growth 48h	Giardia FBPA inh	Sm TGR inh	Pf growth 96h	HCMV inh
COc1cc(C(=O)NCCOc2cc(C)ccc2C(C)C)cc(OC)c1OC	1%[0.00184 µM]	11%	-12%	91%	-67*
CCN1C(=O)[C@H]2[C@@H](c3ccc(-c4ccc(C(C)=O)cc4)cc3)N3CCC[C@@]3(C(=O)OC)[C@H]2C1=O	?	/	-27%	?	-9
CCC(C(=O)NCCc1ccccc1OC)n1nc(C)c2c(C)n(-c3ccccc3)nc2c1=O (centres undefined)	-17%	/	-5%	12µM*	-35
CCc1ccc(NS(=O)(=O)c2c(C(=O)N3CCOCC3)c(C)n(C)c2C)cc1	19%	-3%	-8%	40%	48
COC(=O)C1=C(C)N(Cc2ccccc2)[C@]23O[C@](C(=O)OC)(C(=O)N2C1c1ccccc1)C(c1ccccc1)C3C(=O)c1ccccc1 (some centres undefined)	/	3%[12.9 µM]	/	/	/
C[C@H](CO)N1C[C@H](C)[C@@H](CN(C)Cc2ccc(Oc3ccccc3)cc2)OCc2cnnn2CCCC1=O	/	/	/	/	-13
Cn1c(-c2ccccc2)cccc1=O	3%	-5%	-1%	-77%	33
C[C@H](NC(=O)[C@@H]1Cc2ccccc2CN1)C(=O)NC1CCCC1	16%	-29%	-28%	22%	-16
Cc1ccc(C)c(N2CCN(C(=O)CCNS(=O)(=O)c3ccc4c(c3)oc(=O)n4C)CC2)c1	-30%	7%	6%	1.7µM*	?
CCOc1cc(CNC(C)(C)CO)cc(Br)c1OCc1ccc(Cl)cc1Cl	?	-4%	16%	9.3µM*	4
COc1ccc2c3c([nH]c2c1)[C@@H](CO)N(C(=O)C1CCOCC1)CC31CCN(Cc2nccs2)CC1	/	/	/	/	-5
COC(=O)c1cccnc1	-18%	5%	/	-2%	/
COc1ccc(CN2CCN(S(=O)(=O)c3ccccc3)CC2)cc1Br	/	?	-5%	14%	?
CC(OC(=O)c1cccc(-n2cnnn2)c1)c1nc2ccccc2c(=O)[nH]1 (centres undefined)	?	/	-22%	?	-65*
Cc1ccc(C(=O)Cn2c(-c3ccccc3)noc2=O)cc1	12%	0%	0%	-1%	-20
O=C(NCc1ccccc1)C1=CN2CCN(Cc3cccc(Cl)c3)C(=O)N=C2O1	/	/	/	/	-1
CN(C)c1cc(Cl)c2nonc2c1N	?	-19%	50µM*	?	-35
Cc1cc(C)cc(NC(=O)CSc2nnc(CNC(=O)c3ccco3)n2C)c1	?	/	1%	-41%	2
CCOc1ccccc1OCCn1ncc2ccc(OC)c(OC)c2c1=O	-11%	7%	10%	?	21
COC(=O)c1nc2nc(-c3cccs3)cc(C(F)(F)F)n2n1	12%	17%	-1%	-13%	9
O=C(NC1CCCC1)c1ccc(Cl)c(S(=O)(=O)N2CCOCC2)c1	4.7µM*	12%	-2%	9%	-12
COc1cc(C(O)P(=O)(OC2CCCCC2)c2ccc(N(C)C)cc2)cc(OC)c1OC (centres undefined)	?	6%	-3%	13µM*	-18
CC(=O)c1ccc(NC(=O)CCS(=O)(=O)c2ccc3c(c2)n(C)c(=O)c(=O)n3C)cc1	40%	0%	40µM*	9.3µM*	/
COc1cccc(OC(=O)CSc2nnc(-c3ccc4c(c3)OCO4)o2)c1	/	/	-15%	/	22
CC(=O)c1cccc(NC(=O)CN2C(=O)NC(C)(c3ccc4c(c3)OCCCO4)C2=O)c1 (centres undefined)	?	/	-1%	-1%	-5
SMILES	Pf growth 48h	Giardia FBPA inh	Sm TGR inh	Pf growth 96h	HCMV inh
CN(Cc1nccn1C)C(=O)c1cc(COc2cccc(C(F)(F)F)c2)on1	-9%	/	-23%	9.3µM*	-16
Cc1ccc(NCC(=O)c2ccc(C)cc2)cc1	46%	-10%	0%	-14%	57
CCCC(c1nnnn1CC(=O)OCC)N(Cc1cc2ccc(C)cc2[nH]c1=O)C1CCCC1 (centres undefined)	-2%	-10%	2%	?	-1
Cn1c(CC(=O)Nc2ccccc2C(F)(F)F)c(Sc2ccccc2)c2ccccc21	15µM*	3%	2%	0%	-11
Cc1[nH]n2c(=O)cc(-c3ccccc3Cl)nc2c1-c1ccccc1	/	/	-2%	/	-94*
Cc1cc(OCc2cc(C(=O)N(Cc3nccn3C)C(C)C)no2)cc(C)c1Cl	0%	/	-6%	15µM*	47
Cc1ccc(C(C)C)c(OCCNC(=O)c2cncc(Br)c2)c1	?	-3%	-3%	?	-12
COc1ccc(O[C@H]2C=C[C@@H](c3ccccc3)O[C@H]2COC(=O)CC/C(C)=N\O[C@@H](C)CN2CCCCc3nc(C)c(C)cc32)cc1	/	0%[12.9 µM]	/	/	/
COc1ccc(CNC(=O)CN2CCN(S(=O)(=O)c3ccccc3)CC2)cc1	?	/	-16%	?	-9
O=C(CSc1nc2cc(Cl)ccc2s1)c1ccco1	39%	?	0%	10µM*	101
CCN1C(=O)C(C(=O)Nc2ccc(OC)cc2)C2CC1(C)Oc1ccccc12 (centres undefined)	?	-21%	3%	15%	19
CSc1c(-c2ccccn2)c(N)nn1C(=O)C1CCC1	39%	10%	-6%	44%	5
O=C(Nc1ccc(Nc2ccccc2)cc1)c1c(Cl)cccc1Cl	/	/	/	/	-75*
CCN(CC)C(=O)C1CCN(S(=O)(=O)c2ccc3oc4ccccc4c3c2)CC1	9%	2%	-15%	?	-70*
COc1ccc(C(=O)COC(=O)c2cc(S(=O)(=O)N3CCCCC3)ccc2N2CCOCC2)c(OC)c1	9.3µM*	/	5%	9.3µM*	-20
CO[C@H]1COC(=O)[C@H](C)NC(=O)[C@@H](C)COC(=O)C/C=C\[C@@H]1C	/	2%[12.9 µM]	/	/	/
Cc1ccc(CN(C)C(=O)c2cc(COc3ccc(F)cc3Cl)on2)o1	0.093µM*	-8%	25µM*	25%	-7
COc1cccc(C(C(=O)NC2CCCC2)N(C(=O)c2ccco2)c2ccc(-n3cnnn3)c(C)c2)c1OC (centres undefined)	9.3µM*	2%	-4%	34%	?

Source: PubChem
